High-throughput results from PubChem.
Rows were chosen to be rich in hits. Some 9.8% of all compounds tested hit in one or more screens of this group.
ALDH1A1 inh = blocks purified human ALDH1A1 activity. P00352. Potency, µM (top dose mostly 75.3 µM), without a hit: at the top dose activity, negative = inhibition, usual class: inhibitors. Purified ALDH1A1, NADH fluorescence, propionaldehyde substrate. 7.3% of 220,000 active; active = well fitted inhibition curve with a large enough effect, not every such curve was filed as active; inconclusive = small, poorly fitted or top-dose-only effect, or another doubt; inactive = no such curve, though single readings can be large or run the other way;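 also: potency is read from the fitted curve at half-maximal effect; plate controls were no enzyme wells and a reference inhibitor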
HTT cytoprotect = cytoprotection in Huntington HTT-Q103 PC12 cell model | PC12 HTT-Q103 induced, cytoprotection, ATP luminescence, 40 h | Potency, µM (doses to about 56.4 µM), without a hit: cytoprotection (ATP increase), usual class: activators | 0.14% of 230,000 active; also: potency is read from the fitted curve at half-maximal effect; % of control where 0% means no effect; nearly all actives have a fitted effect of over 45% in size
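ATP quantification (ATPlite) reports survival of PC12 cells in which tebufenozide, 100 nM final, switches on Htt exon 1 with 103 glutamines linked to GFP; compounds are titrated.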
KDM4E inh = inhibitors of human JMJD2E histone demethylase. B2RXH2. JMJD2E catalytic domain, FDH-coupled NADH fluorescence (FDH is formaldehyde dehydrogenase). Potency, µM (series often up to 57.1 µM), without a hit: at the highest dose activity change, negative = inhibition, most hits filed as inhibitors. 1.6% of 230,000 active. AID 2147; active = well fitted inhibition curve with a large enough effect, not every such curve was filed as active; inconclusive = small, poorly fitted or top-dose-only effect, or another doubt; inactive = no such curve, though single readings can be large or run the other way;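 also: potency is read from the fitted curve at half-maximal effect; 0% = wells with enzyme and -100% = buffer wells without enzyme; nearly all actives have a fitted effect of over 50% in size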
Target sequence (B2RXH2 1-337 limits assumed): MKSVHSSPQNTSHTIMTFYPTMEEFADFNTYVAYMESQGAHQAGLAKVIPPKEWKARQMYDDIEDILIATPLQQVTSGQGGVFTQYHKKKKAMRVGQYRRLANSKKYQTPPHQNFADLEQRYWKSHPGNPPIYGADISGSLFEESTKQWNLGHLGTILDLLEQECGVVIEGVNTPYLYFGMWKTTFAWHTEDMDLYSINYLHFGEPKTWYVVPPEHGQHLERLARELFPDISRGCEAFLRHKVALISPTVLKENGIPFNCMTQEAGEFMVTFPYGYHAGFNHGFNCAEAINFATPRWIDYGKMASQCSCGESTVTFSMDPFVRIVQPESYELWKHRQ
HttQ103 aggreg = reduces HttQ103-GFP aggregates in PC12 cells | PC12 HttQ103-GFP aggregates, Acumen cytometry, 40 h | Potency, µM (highest dose often 46.1 µM), without a hit: top-dose activity change, negative = inhibition, hits mostly inhibitors | 1.1% of 220,000 active | AID 1688; also: potency is read from the fitted curve at half-maximal effect; % is scaled to controls: 0 for no effect and ±100 for the full control effect; nearly all actives have a fitted effect of over 60% in size
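Aggregates are detected as GFP objects 1–25 µm with signal 6 STDEV over background in lysates of induced PC12 cells. These carry Huntingtin exon 1 with 103 glutamines fused to GFP under an ecdysone promoter; compounds titrated.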
HPGD inh = HPGD (human) dehydrogenase inhibition; Potency, µM, for the others: at the highest dose activity change, negative = inhibition, most hits filed as inhibitors; 4.3% of 150,000 active; AID 894; purified HPGD, NADH fluorescence kinetic, PGE2 substrate; P15428; active = well fitted inhibition curve with a large enough effect, not every such curve was filed as active; inconclusive = small, poorly fitted or top-dose-only effect, or another doubt; inactive = no such curve, though single readings can be large or run the other way; also: potency is read from the fitted curve at half-maximal effect; % is scaled to controls: 0 for no effect and ±100 for the full control effect
Target sequence (P15428 whole entry, looked up): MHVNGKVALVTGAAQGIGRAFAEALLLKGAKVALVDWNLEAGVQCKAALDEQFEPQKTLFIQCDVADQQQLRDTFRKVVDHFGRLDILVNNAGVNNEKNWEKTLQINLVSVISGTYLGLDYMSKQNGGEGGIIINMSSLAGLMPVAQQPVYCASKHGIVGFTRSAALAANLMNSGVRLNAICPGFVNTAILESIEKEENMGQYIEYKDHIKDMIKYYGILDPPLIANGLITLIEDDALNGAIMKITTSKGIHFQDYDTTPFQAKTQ
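NADH formation kinetics: reaction with 30 uM PGE2 and 1 mM NAD+ (final), 20 nM enzyme, Tris-HCl pH 8 with Tween 20, after 15 min compound preincubation at room temperature. Fluorescence change, last versus first of five reads.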
CBFb RUNX1 block = blocks binding between human CBF-beta and RUNX1. AlphaScreen CBFb-His/RUNX1-biotin binding, biochemical. Potency, µM (titrated, usually from 59.8 µM), inactives show top-dose activity, negative = inhibition, usual class: inhibitors. 230,000 tested, under 10 active. AID 1477; also: % of control where 0% means no effect
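CBF-beta (His) and RUNX1 (biotin), 30 nM each; 20 min preassociation; + compound, 15 min; + beads 50 ng each (Ni, streptavidin), 90 min; RT; AlphaScreen read.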
Numbers without * were called inactive; ? = inconclusive; . = no result given; [ ] = dose if it differs, or a comment. Unless noted, calls follow the shape of the dose curve; as a rule, active = well fitted curve in the direction sought with a large enough effect; inconclusive = small, poorly fitted or top-dose-only effect, or another doubt; inactive = no such curve, though single readings can be large; an effect the other way counts as inactive or inconclusive.

SMILES | ALDH1A1 inh | HTT cytoprotect | KDM4E inh | HttQ103 aggreg | HPGD inh | CBFb RUNX1 block
Cc1ccc(C2(C)NC(=O)N(CC(=O)NC(=O)NC3CCCC3)C2=O)cc1 (centres undefined) | -6.9% | 4.5% | 6.1% | 21.3% | -3.6% | 3.4%
CN(C)S(=O)(=O)c1ccc(NC(=O)C2CCCN(C(=O)c3ccc(Cl)cc3)C2)cc1 (centres undefined) | 12.6µM* | -11.4%[10 µM] | -4.5% | 20.7% | -17.5% | -4.6%
CCC(Sc1ccc(C(=O)O)cc1)C(=O)O (centres undefined) | -3.2% | 3.3%[0.074 µM] | -12.6% | ? | -6.8% | -1.8%
CCCCOCCCNc1ncnc2c1[nH]c1ccccc12 | ? | -20.4% | ? | ? | -19.7% | 1.5%
Oc1nc(Nc2cccc(Cl)c2)sc1/C=C1\C=Nc2ccccc21 | -0.7% | 6.8%[10 µM] | -0.9% | 8.91µM* | . | -12.3%
CC(NC(=O)c1ccccc1)c1ccc(Br)cc1 (centres undefined) | 1.3% | 1.5% | 2.4% | -0.2% | . | 8.5%
CCOC(=O)c1sc(=S)n(C)c1NC(=O)c1ccc(OC)cc1 | . | 10.2%[10 µM] | ? | -12.6%[9.22 µM] | . | -0.4%
CC[C@H](C)[C@H](NC(=O)[C@H](Cc1ccc(O)cc1)NC(=O)[C@H](Cc1cnc[nH]1)NC(=O)[C@H](CCCNC(=N)N)NC(=O)[C@H](CC(C)C)NC(=O)[C@H](C)NC(=O)[C@H](CO)NC(=O)[C@H](Cc1ccc(O)cc1)NC(=O)[C@H](Cc1ccc(O)cc1)NC(=O)[C@H](CCCNC(=N)N)NC(=O)[C@H](C)NC(=O)[C@H](CC(C)C)NC(=O)[C@H](CC(=O)O)NC(=O)[C@H](CCC(=O)O)NC(=O)[C@H](C)NC(=O)[C@@H]1CCCN1C(=O)[C@H](C)NC(=O)[C@H](CC(=O)O)NC(=O)[C@H](CCC(=O)O)NC(=O)CNC(=O)[C@@H]1CCCN1C(=O)[C@H](CC(N)=O)NC(=O)[C@H](CC(=O)O)NC(=O)[C@@H]1CCCN1C(=O)[C@H](CCCCN)NC(=O)[C@H](CO)NC(=O)[C@@H]1CCCN1C(=O)[C@@H](N)Cc1ccc(O)cc1)C(=O)N[C@@H](CC(N)=O)C(=O)N[C@@H](CC(C)C)C(=O)N[C@H](C(=O)N[C@H](C(=O)N[C@@H](CCCNC(=N)N)C(=O)N[C@@H](CCC(N)=O)C(=O)N[C@@H](CCCNC(=N)N)C(=O)N[C@@H](Cc1ccc(O)cc1)C(N)=O)[C@@H](C)O)[C@@H](C)CC | . | . | . | . | . | 6.3%
CCOc1ccc(C(=O)NCC(=O)Nc2ccc(N3CCOCC3)cc2)cc1OCC | -4.8% | -54.2% | 4.2% | 5.1% | . | 2.2%
O=C(CSc1nnnn1-c1ccc(F)cc1)c1ccc(O)c(O)c1 | 22.4µM* | -35.9% | 28.2µM* | -20.0% | . | -23.3%
CCCn1c(N)c(C(=O)NS(=O)(=O)c2ccc(C)cc2)c(=O)n(C)c1=O | 0.9% | 7.9%[10 µM] | 17.7% | ? | . | -2.3%
CCOC(=O)c1[nH]c(CO)c(C(=O)OCC)c1C | 4.1% | -4.2%[10 µM] | 2.3% | -3.3%[9.22 µM] | . | -1.6%
Cc1c(Br)c(O)c(Br)c2sc(=O)oc12 | ? | 16.6%[10 µM] | 31.6µM* | -2.5%[9.22 µM] | . | -29.5%
CO[C@@H]1C=CO[C@]2(C)Oc3c(C)c(O)c4c(O)c(c(C=NN5CCN(C)CC5)c(O)c4c3C2=O)NC(=O)C(C)=CC=C[C@H](C)[C@H](O)[C@H](C)[C@H](O)[C@H](C)[C@H](OC(C)=O)[C@H]1C | -2.4%[20.9 µM] | -6.0%[40.3 µM] | -29.4%[25.5 µM] | . | -2.9% | -15.9%[21.7 µM]
Cc1ccc(C(=O)n2nc(-c3ccco3)nc2N)cc1 | ? | 11.6% | ? | 14.5% | ? | -2.6%
NNC(=O)Cn1c(-c2ccccc2)cc(=O)n2ncnc12 | . | -6.9%[10 µM] | 11.2% | -16.6%[9.22 µM] | . | -6.0%
COC(=O)c1ccc(Oc2c(F)c(F)nc(N3CCOCC3)c2F)cc1 | ? | -6.0% | ? | -4.4% | . | 6.7%
CC1CCN(S(=O)(=O)N2CCC(C(=O)NC3CCCC3)CC2)CC1 | -1.6% | -34.9% | -3.5% | 9.1% | . | -5.9%
CCCNC(=S)N1CCC(C(=O)c2ccc(OC)cc2)CC1 | -4.0% | 26.4%[10 µM] | 2.7% | 6.6% | -5.4% | 4.6%
O=C(O)CCC(=O)N1CCc2cc(S(=O)(=O)NC3CCCC3)ccc21 | 7.9% | -18.1% | 3.2% | 1.4% | 12.6µM* | 5.9%
O=C(c1noc2c1CCc1ccccc1-2)N1CCc2ccccc2C1 | ? | 0.0%[10 µM] | -22.8% | ? | 15.8µM* | ?
Cc1ccc(OCCCC(=O)NCc2ccco2)c(C)c1 | -6.9% | -26.6% | 4.0% | -16.2% | . | 7.2%
COc1ccc(C)cc1NCC(=O)Nc1ccc(C(C)(C)C)cc1 | ? | 35.1%[10 µM] | -0.7% | ? | . | -19.8%
CC1=NN(c2ccccc2)C(=O)/C1=C\N1CC(C)OC(C)C1 (centres undefined) | 25.1µM* | -27.9% | -8.8% | 5.1% | -1.9% | -5.4%
O=C1CC(Sc2ccc(Cl)cc2)C(=O)N1c1ccc2c(c1)OCCO2 (centres undefined) | . | 14.7%[10 µM] | 2.9% | 11.3%[9.22 µM] | . | 5.3%
SMILES | ALDH1A1 inh | HTT cytoprotect | KDM4E inh | HttQ103 aggreg | HPGD inh | CBFb RUNX1 block
COc1ccc(NC(=O)C2CCCC2)cn1 | 3.3% | -14.5% | -1.4% | 13.2% | . | -7.4%
CCN(c1cccc(C)c1)c1ncnc2nc[nH]c12 | 7.0% | 0.4%[10 µM] | -0.9% | 8.91µM* | -11.0% | 9.9%
Cc1ccc(-c2nc(-c3ccccc3)no2)c(Cl)c1 | 7.8% | -126.3% | -1.4% | -1.8% | 39.8µM* | 1.6%
CC(=O)Nc1ccc(S(=O)(=O)NCC(=O)OCc2ccccc2)cc1 | -5.9% | -5.3%[10 µM] | 1.6% | 9.2% | -5.1% | 6.2%
C=CCC1C=CCC(CC=C)N1C(=O)c1ccccc1[N+](=O)[O-] (centres undefined) | -15.6% | . | 14.9% | -18.2% | -10.8% | -2.6%
COc1ccccc1-c1cc(-c2ccccc2)nc(SC(C(N)=O)c2ccccc2)c1C#N (centres undefined) | ? | -5.5% | 3.2% | 11.2µM* | ? | -1.3%
CCOc1ccc(NC2=C(OC)C(=O)c3ccccc3C2=O)cc1 | 3.16µM* | -59.8%[10 µM] | 14.1µM* | ? | 20µM* | .
Cc1ccc2ncnc(Oc3ncccc3NC(=O)C(C)(C)C)c2c1 | 4.9% | 10.8%[10 µM] | 3.1% | 11.0%[9.22 µM] | . | -1.2%
COc1ccc2[nH]c3c(=S)nc[nH]c3c2c1 | ? | 19.8%[10 µM] | 7.9% | 5.1%[9.22 µM] | . | -1.7%
C=CCCCCCCCCC(=O)NN | 14.1µM* | 10.0%[10 µM] | 11.3% | -5.4% | -8.4% | 9.2%
O=C(COC(=O)C1CC(=O)N(Cc2ccccc2)C1)c1ccc(Br)cc1 (centres undefined) | 0.9% | 14.0%[10 µM] | 5.0% | -7.6% | -10.1% | 0.9%
COc1ccc(CNC(=O)C(c2ccco2)N(Cc2ccccc2)C(=O)Cc2cccs2)cc1 (centres undefined) | 12.6µM* | 6.0%[1.9 µM] | -3.8% | ? | -12.1% | 5.3%
Cc1ccc(-n2[nH]c(C)c(C=Nc3ccc(S(=O)(=O)Nc4nc(C)cc(C)n4)cc3)c2=O)c(C)c1 | -18.3% | 17.2%[10 µM] | 2.7% | -16.1% | 22.4µM* | -22.1%
Cc1ccc(NC(=S)N(CCCN2CCC(C)CC2)Cc2ccco2)cc1C | 3.1% | ? | -2.2% | -2.9% | . | -0.2%
NC(=O)c1ccc(N=C2C(=O)Nc3ccc([N+](=O)[O-])cc32)cc1 | 12.6µM* | . | -3.7% | . | . | 4.3%
Cc1ccc(/C=C2/C(=O)c3ccc(C(=O)O)cc3C2=O)o1 | 7.08µM* | -14.2%[10 µM] | -22.8% | 15.7%[9.22 µM] | . | ?
COC(=O)c1sc(NC(=O)CC(C)C)c(C(=O)OC)c1C | ? | -26.3%[10 µM] | -6.8% | -31.3% | -21.5% | 6.2%
c1ccc(N2CCN(C3CCSC3)CC2)cc1 (centres undefined) | 17.8µM* | -5.8% | 4.0% | -5.4% | -14.1% | 2.0%
CC(=O)N1CCC(C(=O)Nc2cc(C)cc(C)c2)CC1 | 2.7% | -13.8%[10 µM] | -2.1% | 4.5%[9.22 µM] | . | 7.1%
c1ccc2sc(SN3CCOCC3)nc2c1 | 3.98µM* | 2.8% | 12.6µM* | 15.7% | 14.1µM* | 14.2%
O=c1cc(CSc2n[nH]c(=O)n2C2CC2)c2ccc(O)cc2o1 | . | 21.0%[10 µM] | 379.5% | -9.9%[9.22 µM] | . | 9.0%
